Among all 330,000 compounds or so, about 4,100 (1.2%) were called active. Cut-off read from the data, not from the text of the source: active = inhibition above about 50%; inactive = the rest. This excerpt belongs to a sample that is enriched for actives.
The compounds below were run against Sentrin-specific protease 8 (Homo sapiens) (UniProt Q96LD8) (assay: blockers of human SENP8 peptidase activity – biochemical, luminescence, primary screen (AID 2540)). Conditions: purified SENP8, Z-RLRGG-aminoluciferin cleavage, at 10 µM, active compounds read high.
Sentrin-specific protease 8 (Homo sapiens), sequence (Q96LD8 whole entry, looked up): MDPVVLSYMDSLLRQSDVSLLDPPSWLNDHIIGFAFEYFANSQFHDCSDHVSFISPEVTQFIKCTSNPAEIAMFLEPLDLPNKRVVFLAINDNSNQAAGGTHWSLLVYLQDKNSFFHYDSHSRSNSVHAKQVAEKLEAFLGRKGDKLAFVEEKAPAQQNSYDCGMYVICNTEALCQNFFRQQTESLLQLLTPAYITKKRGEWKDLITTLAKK
For `c1ccc(CCc2nc(-c3ccncc3)no2)cc1`, the inhibition was -9.99% (inactive).
With `O=C(Nc1nnc(C2COc3ccccc3O2)o1)c1ccc(F)cc1` (stereo unspecified) the inhibition was -17.2% (inactive).
`Cc1ccc(-n2cc3ccc([N+](=O)[O-])cc3n2)cc1` was tested, and the inhibition was 68.6% (active).
For `O=C(O)c1ccc(OCC2CCCO2)cc1` (stereo unspecified), the inhibition was -8.8% (inactive).
`COc1ccccc1C1CC(=O)n2c(nc(-c3ccccc3)c2-c2ccccc2)S1` (stereo unspecified) was tested, and the inhibition was -4.43% (inactive).
With `Cn1cnc(C(F)(F)F)c1-c1ccc([N+](=O)[O-])cc1` the inhibition was 2.27% (inactive).
For `N#Cc1cc([N+](=O)[O-])ccc1NC(=O)COC(=O)c1cnccn1`, the inhibition was -2.92% (inactive).
In the case of `CCc1ccc(NC(=O)COC(=O)c2cccs2)cc1`, the inhibition is reported as 11.2% (inactive).
In the case of `O=C(NCC1CC1)c1onc(CSc2ccccc2)c1C(=O)NCC1CC1`, the inhibition is reported as 1.24% (inactive).
With `COc1ccc(-c2ccc(OC(=O)NC3CCS(=O)(=O)C3)cc2)cc1` (stereo unspecified) the inhibition was -13.5% (inactive).
With `CC(=O)c1ccc(OCCCC(=O)Nc2ccc(C)c(S(=O)(=O)N3CCOCC3)c2)cc1` the inhibition was 8.63% (inactive).
In the case of `Cc1ccc(N(C(=O)c2ccc(S(=O)(=O)N(C)C)cc2)C2C=CS(=O)(=O)C2)cc1` (stereo unspecified), the inhibition is reported as -5.23% (inactive).
With `Clc1ccc(Nc2nc(-c3cccs3)cs2)nc1` the inhibition was 10.9% (inactive).
In the case of `Cn1cc(-c2ccccc2)cc(C#N)c1=O`, the inhibition is reported as 3.36% (inactive).
With `CC(C)C(=O)Nc1nnc(SCC(=O)N2C(C)CCCC2C)s1` (stereo unspecified) the inhibition was -3.68% (inactive).
For `Cc1ccc2c(c1)NCC(C(=O)NC1CCC(C)CC1)O2` (stereo unspecified), the inhibition was -10.8% (inactive).
For `CCN(Cc1ccccc1)C(=O)CN1C(=S)NC(C)(C)CC1C` (stereo unspecified), the inhibition was -3.88% (inactive).
In the case of `O=C(Nc1cccc([N+](=O)[O-])c1)c1ccc2c(c1)OCO2`, the inhibition is reported as 59.1% (active).
With `COc1cc(/C=N/N=C(\N)c2nonc2N)cc(OC)c1OC` the inhibition was -1.1% (inactive).
`O=C(Nc1ccccc1C(=O)NCC1CCCO1)c1ccccc1F` (stereo unspecified) was tested, and the inhibition was -12.9% (inactive).
`O=C(Nc1ccc(F)cc1)c1cc2c(s1)CCCC2` was tested, and the inhibition was 90.8% (active).
In the case of `CCc1cc(C(=O)Nc2nnc(C3CC3)s2)sc1C`, the inhibition is reported as 2.73% (inactive).
`CCC(Cc1ccccc1)NC(=O)C1CCCCC1` (stereo unspecified) was tested, and the inhibition was -7.47% (inactive).
In the case of `CCCn1c(C)cc(/C=C(\C#N)C(=O)OCC(=O)Nc2cc(OC)c(OC)c(OC)c2)c1C`, the inhibition is reported as 1.35% (inactive).
For `CSC1=N/C(=C\C=C\c2cccs2)C(=O)S1`, the inhibition was 53.6% (active).
`CC(C)CCN(C(=O)c1csnn1)C(C(=O)NC1CCCC1)c1ccccc1` (stereo unspecified) was tested, and the inhibition was -0.251% (inactive).
In the case of `COc1ccccc1-n1c(-c2cc(-c3ccco3)[nH]n2)n[nH]c1=S`, the inhibition is reported as 3.44% (inactive).
In the case of `COc1ccc(/C=C/c2noc(-c3ccccc3OC(C)=O)n2)cc1`, the inhibition is reported as 88.3% (active).
For `CN(C)c1cc(-c2ccc(F)cc2)oc(=O)c1Cl`, the inhibition was 2.47% (inactive).
In the case of `Cc1cccc(NS(=O)(=O)c2ccc(C)c(C(=O)NCC(c3ccccc3)N(C)C)c2)c1` (stereo unspecified), the inhibition is reported as 8.98% (inactive).
For `CCC(C(=O)Nc1ncccn1)(C(F)(F)F)C(F)(F)F`, the inhibition was 2.16% (inactive).
For `COc1ccccc1OCC(=O)O/N=C(\N)c1ccccn1`, the inhibition was -6.27% (inactive).
For `CN1C(=O)CC(c2ccccc2)C1=O` (stereo unspecified), the inhibition was 1.07% (inactive).
In the case of `C[C@H](NC(=O)c1ccccc1Cl)C(=O)OCC(=O)N1CCN(c2ccccc2)CC1`, the inhibition is reported as 2.29% (inactive).
For `CC(=O)N1CCN(C(=O)c2cccc(S(=O)(=O)Nc3ccc(C)cc3)c2)CC1`, the inhibition was -6.08% (inactive).
With `CCOC(=O)C(C)n1cnc2c(nnn2-c2cccc(OC)c2)c1=O` (stereo unspecified) the inhibition was -4.12% (inactive).
For `Cc1ccc(Nc2nc(C)cc(C)c2C(N)=O)cc1`, the inhibition was 5.13% (inactive).
In the case of `c1ccc(-c2cc(-c3ccccc3)[nH]n2)cc1`, the inhibition is reported as 58.4% (active).
`Fc1ccccc1-c1cc2cc3c(cc2cn1)OCO3` was tested, and the inhibition was 70.8% (active).
In the case of `O=C(c1ccco1)N1CCN(C(=O)c2cc(-c3ccccc3F)no2)CC1`, the inhibition is reported as 3.2% (inactive).
For `CCN(CC)C(=O)CC1(c2ccccc2OC)CCOC(C(C)C)C1` (stereo unspecified), the inhibition was -10.8% (inactive).
With `CC(=O)N1CCN(C(=O)C2(NC(=O)Nc3ccc(C)cc3)CCCCC2)CC1` the inhibition was 5.59% (inactive).
`COc1cc(C(=O)OCc2ccc([N+](=O)[O-])cc2)cc(OC)c1OC` was tested, and the inhibition was 15.6% (inactive).
`Cc1ccc(-c2cn3cc(C)ccc3n2)cc1` was tested, and the inhibition was 84.7% (active).
With `CCn1cc(CN2CCC(C(=O)Nc3cccc(-c4cccc(Cl)c4)c3)CC2)c(C)n1` the inhibition was -6.83% (inactive).
With `CCc1ccc(NC(=O)CCNS(=O)(=O)c2cccs2)cc1` the inhibition was -0.839% (inactive).
For `CCN1C(=O)c2cccc3c(S(=O)(=O)Nc4ccccc4O)ccc1c23`, the inhibition was 6.13% (inactive).
For `O=C(NC(=S)N1CCCCC1c1cccnc1)c1ccccc1` (stereo unspecified), the inhibition was -8.93% (inactive).
With `COc1ccccc1CNC(=O)CSc1nc(=O)n(Cc2ccncc2)c2c1CCC2` the inhibition was -3.51% (inactive).
`N/C(=N\OC(=O)c1cc(-c2ccccc2)nc2ccccc12)c1ccncc1` was tested, and the inhibition was -5.5% (inactive).
For `N/C(=N\OC(=O)c1ccc([N+](=O)[O-])cc1)c1ccccn1`, the inhibition was 89.6% (active).
`O=CN1CCN(C(=O)c2ccc(Br)o2)CC1` was tested, and the inhibition was 0.91% (inactive).
In the case of `CC(C)C(=O)Nc1ccc(C(=O)NNC(=O)c2cccs2)cc1`, the inhibition is reported as -0.29% (inactive).
With `COc1ccc(N(CC(=O)N/N=C/c2cccc3c2OCCO3)S(=O)(=O)c2ccc(NC(C)=O)cc2)cc1` the inhibition was -14.1% (inactive).
`Cc1ccc(-c2nc3ccccc3[nH]2)cc1N` was tested, and the inhibition was 87.1% (active).
With `CCN(CC)CCNc1nc(-c2ccc(OC(F)F)cc2)c(C)s1` the inhibition was -5.12% (inactive).
With `COc1cccc(-c2nnc(SCCOc3ccc4c(C)cc(=O)oc4c3)o2)c1` the inhibition was 1.03% (inactive).
`COC(=O)c1c(NC(=O)c2ccccc2F)sc2c1C(C(=O)OC)CC2` (stereo unspecified) was tested, and the inhibition was -3.54% (inactive).
`O=C(O)c1ccc(N=NN2CCOCC2)cc1` was tested, and the inhibition was 1.65% (inactive).
For `COc1ccc2oc(-c3cccc(NC(=O)CSc4ccc(Cl)cc4)c3)nc2c1`, the inhibition was -5.16% (inactive).
`CC(=O)Nc1ccc(S(=O)(=O)N2CCn3cccc3C2C)cc1` (stereo unspecified) was tested, and the inhibition was -4.04% (inactive).
`COc1cc(/C=C(\C#N)c2nc3c(s2)CC(C)CC3)ccc1O` (stereo unspecified) was tested, and the inhibition was -4.73% (inactive).
With `C[C@H](NC(=O)C1CCN(S(=O)(=O)c2ccccc2)CC1)C(=O)NCc1ccccc1` the inhibition was -3.77% (inactive).
In the case of `COc1ccc(C2=Nc3cc(C)ccc3OC2)cc1`, the inhibition is reported as 67.5% (active).
With `CC(=NCc1ccco1)c1c(C(F)(F)F)[nH]n(-c2nc3ccccc3s2)c1=O` the inhibition was 94.7% (active).
In the case of `COc1ccc(CCNc2cc(N3CCN(C(=O)c4ccccc4OC)CC3)ccc2[N+](=O)[O-])cc1OC`, the inhibition is reported as -3.35% (inactive).
With `Cc1cccc(/C(N)=N/OC(=O)c2ccccc2Cl)c1` the inhibition was 94.7% (active).
In the case of `CCc1ccc2nc(Nc3ncc(C(C)=O)c(C)n3)nc(C)c2c1`, the inhibition is reported as -7.29% (inactive).
In the case of `CCOc1ccc(-c2nnc(-c3ccco3)o2)cc1`, the inhibition is reported as 73.3% (active).
With `CC1(C)Cc2ccccc2-c2nnc(-c3cccc(O)c3)n21` the inhibition was -5.27% (inactive).
With `CCOC(=O)c1ccc(Nc2cc(C)nc3nc(C)nn23)cc1` the inhibition was 7.18% (inactive).
For `COc1cccc(C(=O)Nc2nnc(S(=O)(=O)N(C)c3ccccc3)s2)c1`, the inhibition was -5.38% (inactive).
With `COc1ccc(C(=O)COC(=O)c2ccc([N+](=O)[O-])s2)cc1OC` the inhibition was 61.6% (active).
For `CC12CCC(C(=O)N(CCC#N)CCC#N)(CC1=O)C2(C)C` (stereo unspecified), the inhibition was -1.58% (inactive).
`O=C(OC1CCOC1=O)c1ccc(-c2nc3ccccc3s2)s1` (stereo unspecified) was tested, and the inhibition was 93.9% (active).
For `CCCn1c(CCNc2nc(-c3ccc(OC)cc3)cs2)nc2ccccc21`, the inhibition was 1.24% (inactive).
For `CN1CCN(C2Cc3ccc(Cl)cc3Sc3ccc(F)cc32)CC1` (stereo unspecified), the inhibition was -10.9% (inactive).
For `COc1ccc(C(=O)OCC(=O)c2ccc(C)c(S(=O)(=O)N3CCOCC3)c2)cc1OC`, the inhibition was -6.51% (inactive).
For `Cn1cccc1C(=O)OCC(=O)c1ccc(Br)s1`, the inhibition was 75.8% (active).
With `CC(C)N(C(=O)Cn1cc(SCC(=O)N2CCCC2)c2ccccc21)C(C)C` the inhibition was 55.6% (active).
For `CN(CC(=O)NC1CCCC1)S(=O)(=O)c1cnc[nH]1`, the inhibition was -8.57% (inactive).
In the case of `Cc1noc(C)c1COC(=O)COc1ccc(-c2ccccc2)cc1`, the inhibition is reported as -5.47% (inactive).
With `CCN(CC)C(=O)CSc1ncnc2c1cnn2-c1ccccc1` the inhibition was 2.66% (inactive).
For `NC1=NC(=O)C(Cc2cccc(Cl)c2)S1` (stereo unspecified), the inhibition was -2.31% (inactive).
`Cc1c(CCO)c(=O)[nH]n1C(=O)c1c(F)cccc1F` was tested, and the inhibition was 13.4% (inactive).
In the case of `COC(=O)c1ccc(NC(=O)Nc2ccc(C)cc2)cc1`, the inhibition is reported as -16% (inactive).
`O=C(Cc1ccccc1)NNS(=O)(=O)c1ccc([N+](=O)[O-])cc1` was tested, and the inhibition was -1.17% (inactive).
`COc1ccc(-c2sc3ccccc3c2-c2ccc(OCCN3CCOCC3)cc2)cc1` was tested, and the inhibition was 8% (inactive).
With `O=C(NC(Nc1nc2ccc([N+](=O)[O-])cc2s1)(C(F)(F)F)C(F)(F)F)c1ccccc1` the inhibition was -0.974% (inactive).
`O=C(Nc1ccc2c(c1)OCCO2)c1ccoc1` was tested, and the inhibition was -5.62% (inactive).
In the case of `CCOc1ccc(C(O)Cc2nc3ccccc3n2C)cc1` (stereo unspecified), the inhibition is reported as 1.07% (inactive).
For `COc1ccccc1CCNS(=O)(=O)c1cc2c3c(c1)C(C)C(=O)N3CCC2` (stereo unspecified), the inhibition was -8.53% (inactive).
In the case of `CCCCN(C(=O)CCNC(=O)NC12CC3CC(CC(C3)C1)C2)c1c(N)n(CCCC)c(=O)[nH]c1=O`, the inhibition is reported as -4.31% (inactive).
In the case of `Nc1nc(NCC(=O)O)nc(N2CCCCCC2)c1[N+](=O)[O-]`, the inhibition is reported as -1.61% (inactive).
With `CCOc1c2ccc(C(=O)NC3CCCc4ccccc43)cc2nn1CC` (stereo unspecified) the inhibition was -8.27% (inactive).
With `CC(=O)Oc1ccc2c(=O)oc(-c3ccc([N+](=O)[O-])cc3)nc2c1` the inhibition was 94.9% (active).

Reference: PubChem BioAssay AID2540 (Sanford-Burnham Center for Chemical Genomics, 2010)
